PubChem BioAssay
Active and inactive are the calls of the source.

What was measured:
[1] = binders of probe aFSTL3 on microarray, primary screen, stem cell growth factor project, biochemical, small-molecule microarray, fluorescence 635/667 (AID 1064); conditions: higher = more signal;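 also: measures binding of the biotinylated anti-FSTL3 antibody to printed compounds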
[2] = binders from COS7 lysate, DM2A8 probe, primary screen, torsin A project, cell lysate, small-molecule microarray, fluorescence 635/667 (AID 1065); conditions: higher = more signal, COS7 lysate expressing mutant human TOR1A
[3] = binders of probe aFGF2 on microarray, primary screen, stem cell growth factor project, biochemical, small-molecule microarray, fluorescence 635/667 (AID 1067); conditions: higher = more signal;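 also: measures binding of biotinylated aFGF2 protein to printed compounds on slides; z-score merges feature fluorescence and signal-to-noise across triplicate slides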
[4] = binders of probe aFGF10 on microarray, primary screen, stem cell growth factor project, biochemical, small-molecule microarray, fluorescence 635/667 (AID 1071); conditions: higher = more signal;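 also: score merges 667 nm spot intensity and signal to noise from triplicate slides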
[5] = molecular target: Neurogenic locus notch homolog protein 2 (Homo sapiens) (UniProt Q04721); assay: Notch2 binders on small-molecule microarrays, primary screen, biochemical, small-molecule microarray, 635 nm fluorescence, stem cell growth factors (AID 1073); conditions: Notch2 binding, higher = more signal
Sequence of Neurogenic locus notch homolog protein 2 (Homo sapiens) (Q04721 whole entry, looked up, canonical isoform): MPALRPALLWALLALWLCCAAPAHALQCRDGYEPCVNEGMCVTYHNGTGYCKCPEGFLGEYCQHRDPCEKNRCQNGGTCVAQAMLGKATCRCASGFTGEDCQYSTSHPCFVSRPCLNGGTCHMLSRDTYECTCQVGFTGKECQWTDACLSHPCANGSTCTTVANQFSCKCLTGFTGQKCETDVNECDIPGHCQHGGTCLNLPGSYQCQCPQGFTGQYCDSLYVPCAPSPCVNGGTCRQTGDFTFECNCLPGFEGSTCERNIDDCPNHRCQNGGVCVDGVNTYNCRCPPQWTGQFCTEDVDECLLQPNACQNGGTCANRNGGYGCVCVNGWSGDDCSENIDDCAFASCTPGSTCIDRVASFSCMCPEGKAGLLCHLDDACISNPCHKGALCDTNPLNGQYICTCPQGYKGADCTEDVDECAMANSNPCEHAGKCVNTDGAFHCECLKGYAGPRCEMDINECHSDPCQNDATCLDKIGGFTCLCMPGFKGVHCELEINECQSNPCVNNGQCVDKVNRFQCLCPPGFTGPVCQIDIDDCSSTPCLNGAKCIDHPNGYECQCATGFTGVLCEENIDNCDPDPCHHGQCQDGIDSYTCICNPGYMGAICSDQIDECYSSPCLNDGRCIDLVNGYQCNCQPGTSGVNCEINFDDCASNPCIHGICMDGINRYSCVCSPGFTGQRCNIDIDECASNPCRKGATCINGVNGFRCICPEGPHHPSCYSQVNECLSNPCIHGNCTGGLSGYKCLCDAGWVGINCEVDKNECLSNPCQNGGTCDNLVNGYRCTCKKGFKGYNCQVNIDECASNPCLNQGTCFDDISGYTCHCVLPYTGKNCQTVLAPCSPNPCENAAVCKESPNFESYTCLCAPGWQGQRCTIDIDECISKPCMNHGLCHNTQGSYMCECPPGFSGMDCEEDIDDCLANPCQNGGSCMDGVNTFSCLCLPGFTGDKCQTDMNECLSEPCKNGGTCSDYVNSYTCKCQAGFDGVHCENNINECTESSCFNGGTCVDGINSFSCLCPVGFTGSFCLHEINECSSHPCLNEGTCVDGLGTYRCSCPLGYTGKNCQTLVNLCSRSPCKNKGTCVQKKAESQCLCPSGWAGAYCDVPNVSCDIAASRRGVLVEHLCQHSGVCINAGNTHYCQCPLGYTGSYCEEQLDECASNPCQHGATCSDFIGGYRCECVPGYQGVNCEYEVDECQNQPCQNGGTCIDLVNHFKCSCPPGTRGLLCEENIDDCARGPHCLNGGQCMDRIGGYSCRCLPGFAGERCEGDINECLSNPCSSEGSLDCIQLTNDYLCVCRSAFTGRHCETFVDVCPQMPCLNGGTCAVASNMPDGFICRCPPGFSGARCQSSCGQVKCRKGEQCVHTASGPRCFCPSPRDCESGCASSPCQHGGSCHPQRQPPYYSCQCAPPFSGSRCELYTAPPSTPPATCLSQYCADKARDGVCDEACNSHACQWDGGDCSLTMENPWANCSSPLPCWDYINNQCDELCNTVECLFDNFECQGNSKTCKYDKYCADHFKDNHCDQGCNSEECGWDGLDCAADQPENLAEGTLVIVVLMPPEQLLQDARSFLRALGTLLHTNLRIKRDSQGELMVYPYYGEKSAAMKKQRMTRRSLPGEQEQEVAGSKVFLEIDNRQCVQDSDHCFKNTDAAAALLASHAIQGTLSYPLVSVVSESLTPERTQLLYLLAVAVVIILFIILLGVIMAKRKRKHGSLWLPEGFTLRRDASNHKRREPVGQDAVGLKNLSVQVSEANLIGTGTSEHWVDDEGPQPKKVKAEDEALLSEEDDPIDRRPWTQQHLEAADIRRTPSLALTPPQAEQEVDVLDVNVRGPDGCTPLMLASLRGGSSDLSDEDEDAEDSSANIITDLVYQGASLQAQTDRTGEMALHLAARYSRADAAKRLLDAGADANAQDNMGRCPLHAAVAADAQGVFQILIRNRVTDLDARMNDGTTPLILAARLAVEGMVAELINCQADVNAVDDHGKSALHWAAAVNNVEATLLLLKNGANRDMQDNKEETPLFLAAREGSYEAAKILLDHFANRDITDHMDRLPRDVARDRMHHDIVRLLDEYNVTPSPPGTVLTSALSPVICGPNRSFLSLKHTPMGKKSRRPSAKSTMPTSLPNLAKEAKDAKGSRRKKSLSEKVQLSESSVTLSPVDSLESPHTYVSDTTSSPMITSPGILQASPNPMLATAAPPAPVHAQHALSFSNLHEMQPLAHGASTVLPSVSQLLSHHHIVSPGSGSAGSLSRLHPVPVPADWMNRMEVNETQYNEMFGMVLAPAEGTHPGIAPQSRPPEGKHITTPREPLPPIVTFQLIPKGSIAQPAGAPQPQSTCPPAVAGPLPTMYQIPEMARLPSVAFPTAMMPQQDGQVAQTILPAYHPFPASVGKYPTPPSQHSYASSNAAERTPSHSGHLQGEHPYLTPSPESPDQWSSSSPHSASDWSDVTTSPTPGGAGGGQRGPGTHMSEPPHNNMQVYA

[6] = molecular target: Pro-neuregulin-1, membrane-bound isoform (Homo sapiens) (UniProt Q02297); assay: NRG1 binders on small-molecule microarrays, primary screen, psychiatric disease protein project, biochemical, small-molecule microarray, fluorescence 635/667 (AID 1075); conditions: NRG1 binding, 635 nm fluorescence, higher = more signal;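 also: score combines 667 nm spot fluorescence with signal to noise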
Sequence of Pro-neuregulin-1, membrane-bound isoform (Homo sapiens) (Q02297 whole entry, looked up, the tested form may be a part, canonical isoform): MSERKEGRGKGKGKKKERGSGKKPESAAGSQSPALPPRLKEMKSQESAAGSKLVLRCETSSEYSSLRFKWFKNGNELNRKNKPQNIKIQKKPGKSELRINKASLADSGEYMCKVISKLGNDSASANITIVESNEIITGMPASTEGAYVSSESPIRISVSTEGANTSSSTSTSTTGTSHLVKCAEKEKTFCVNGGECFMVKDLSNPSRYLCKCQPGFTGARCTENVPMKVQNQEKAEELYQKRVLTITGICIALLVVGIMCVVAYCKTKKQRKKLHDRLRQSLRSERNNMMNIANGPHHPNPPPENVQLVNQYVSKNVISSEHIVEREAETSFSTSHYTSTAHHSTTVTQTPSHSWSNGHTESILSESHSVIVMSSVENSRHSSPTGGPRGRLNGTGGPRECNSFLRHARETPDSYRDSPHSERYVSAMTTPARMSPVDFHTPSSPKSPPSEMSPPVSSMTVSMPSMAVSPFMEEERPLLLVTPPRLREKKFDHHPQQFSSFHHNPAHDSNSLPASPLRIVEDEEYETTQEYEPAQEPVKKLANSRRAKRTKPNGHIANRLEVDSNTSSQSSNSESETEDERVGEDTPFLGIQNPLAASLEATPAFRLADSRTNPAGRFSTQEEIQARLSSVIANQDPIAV

[7] = tested on: Neuregulin-1 EGF-like domain; assay: binders of neuregulin-1 EGF-like domain, primary screen, biochemical, small-molecule microarray, 635 nm fluorescence (AID 1081); conditions: small-molecule microarray binding, higher = more signal;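 also: binding of the protein to compounds printed on small-molecule microarray slides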
[8] = FRG1 promoter luciferase signal modulators, primary screen, FRG1 inhibition for FSHD, cell-based, C2C12 myotubes, firefly/Renilla luciferase, luminescence (AID 1084); conditions: higher = more signal, called active from +8 up or from −8 down
[9] = binders of probe aFST on microarray, primary screen, stem cell growth factor project, biochemical, small-molecule microarray, fluorescence 635/667 (AID 1086); conditions: higher = more signal;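 also: score merges 667 nm fluorescence with signal-to-noise of each printed compound spot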
[10] = binders of probe aHhip on microarray, primary screen, stem cell growth factor project, biochemical, small-molecule microarray, fluorescence 635/667 (AID 1087); conditions: higher = more signal;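 also: score merges spot fluorescence at 667nm with spot signal to noise ratio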

Structure (SMILES) | composite z-score [1] | composite z-score [2] | composite z-score [3] | composite z-score [4] | composite z-score [5] | composite z-score [6] | composite z-score [7] | z-score [8] | composite z-score [9] | composite z-score [10]
CCCC[C@H]1OB(O)C[C@H]2C1=C(C)Cn1c(=O)n(-c3ccccc3)c(=O)n12 | -0.396 | 0.383 | -0.116 | 0.365 | 0.585 | -0.0946 | 0.129 | -0.127 (inactive) | 0.292 | -0.0237
C#C[C@H](O[Si](C#CCCCCCC)(C(C)C)C(C)C)c1ccccc1 | -0.441 | -0.0593 | -0.0994 | 0.323 | -0.55 | -0.204 | 0.0885 | 0.0077 (inactive) | -0.748 | -0.217
COc1ccc([Si](C)(C)[C@@H]2[C@@H](CCO)O[C@]3(C(=O)N(Cc4ccc(N5C(=O)c6cccc7cccc5c67)cc4)c4ccccc43)[C@H]2C)cc1 | 0.458 | 0.23 | -0.0566 | -0.383 | -0.35 | 0.995 | 0.695 | -3.01 (inactive) | -0.292 | -0.189
Cc1ccc([C@H]2C(C(=O)O)=C[C@@H](C(C)C)N2S(=O)(=O)c2ccc(C)cc2)cc1 | -0.0974 | -0.304 | -0.0667 | 0.163 | 1.14 | 1.19 | 1.31 | -1.57 (inactive) | 0.384 | -0.287
CC(c1ccccc1)C(O)C1C=CC2C(=O)N(Cc3ccccc3)C(=O)C2N1n1cnnc1 (stereo not given) | -0.0479 | 0.327 | -0.0165 | 0.351 | 1.07 | 0.446 | 1.01 | -0.0355 (inactive) | 0.541 | 0.0373
C=C(C(=O)CC[C@H](OC(=O)c1cccnc1)c1ccccc1OCCO)C(C)C | 0.0323 | 1.78 | -0.133 | 0.636 | 0.0984 | -0.124 | 0.962 | 0.276 (inactive) | 0.106 | -0.204
OCCCc1cc[n+](Cc2cccc(OC(F)(F)F)c2)cc1 | 0.451 | 0.451 | -0.085 | -0.389 | 0.272 | 0.564 | 1.47 | 1.7 (inactive) | 0.676 | -0.125
C[C@]1(C(=O)NCC(F)(F)F)c2ccccc2C(=O)N(Cc2cc(F)cc(C(F)(F)F)c2)[C@H]1c1ccc(CO)cc1 | -0.599 | 0.553 | 0.274 | 0.0438 | -0.94 | 1.74 | 0.623 | -0.763 (inactive) | -0.409 | 2.14
CC(C)C(CO)N1C(=O)[C@@H]2[C@H]3C(=O)OCC=C[C@H]3OC23C=CCN(c2ccc4ccccc4c2)C(=O)[C@@H]13 (stereo not given in full) | 0.316 | -0.377 | -0.169 | -0.134 | -1.13 | 0.187 | -0.111 | 0.125 (inactive) | -0.527 | 0.0373
C=C(/C(=C/C[C@@H](OC(=O)c1ccncc1)c1ccc(CO)o1)c1cc(C(=O)OC)ccc1OC)C(C)C | -0.441 | 1.46 | -0.0226 | 0.901 | 0.974 | 1.15 | 0.954 | -1.13 (inactive) | 0.377 | 0.0373
CCOC(=O)C1=C[C@@H](C(C)(C)C)N(S(=O)(=O)c2ccc(C)cc2)[C@H]1c1ccc(Cl)c(Cl)c1 | -0.301 | 0.134 | 0.12 | 0.614 | 1.56 | 1.53 | 0.911 | -0.446 (inactive) | 0.514 | -0.236
CCOC(=O)C1=CC[C@@H](c2cccc(Cl)c2)N(S(=O)(=O)c2ccc(C)cc2)[C@H]1c1ccc(C#N)cc1 | 0.128 | 0.0669 | 0.104 | 0.862 | 1.65 | 1.61 | 1.15 | -0.534 (inactive) | 0.751 | 0.0274
COCC1=C([C@H](O)CCc2ccccc2)[C@H](CO)[C@@H]2C(=O)N(Cc3ccccc3)C(=O)[C@@H]2C1 | -0.286 | -0.133 | -0.101 | 0.085 | 0.258 | -0.295 | -0.112 | -0.4 (inactive) | -0.0829 | -0.249
Cc1ccc(S[C@]2(C(=O)NCCCN(C)C)CC(=O)N(C(C)C)[C@@H]2c2ccc(CO)cc2I)cc1 | 0.052 | -0.54 | -0.0954 | -0.238 | -0.373 | 0.994 | 0.861 | -0.312 (inactive) | -0.152 | -0.354
O=C1C2C=CC(C(O)c3ccc(-c4ccccc4)s3)N(Nc3ccccc3F)C2C(=O)N1c1ccccc1 (stereo not given) | 0.623 | 0.0116 | 0.0352 | 0.243 | 1.58 | 1.65 | 1.28 | 1.72 (inactive) | 0.955 | -0.0296
CCCC[C@@H]1C[C@H]1[C@@H](NC(=O)c1ccccc1)c1ccc(-c2ccccc2)cc1 | -0.138 | 0.535 | 0.0805 | -0.0214 | 0.294 | 0.23 | 0.341 | -1.76 (inactive) | 0.442 | -0.21
CCCCCCC#C[Si](O[C@H](c1ccccc1)c1cn([C@H](C)c2ccccc2)nn1)(C(C)C)C(C)C | -0.0028 | 0.247 | -0.083 | 0.291 | 0.315 | 0.114 | -0.333 | -0.532 (inactive) | -0.495 | 0.0147
COCCOC(=O)N1C(=O)[C@@]2(c3cc(C#CC4=CCCCC4)ccc31)[C@H](C(=O)N1CCN(c3ncccn3)CC1)[C@H]1C(=O)O[C@H](c3ccccc3)[C@H](c3ccccc3)N1[C@@H]2c1ccc(OCCO)cc1 | 0.121 | 0.181 | 0.0533 | 0.723 | 1.42 | -0.289 | 1.17 | 0.384 (inactive) | 0.824 | 0.109
COc1ccc([Si](C)(C)[C@@H]2[C@@H](CCn3cc([C@H](O)c4ccccc4)nn3)O[C@]3(C(=O)N(C)c4ccccc43)[C@H]2C)cc1 | -0.266 | 0.356 | -0.0468 | 0.181 | 0.0572 | 0.0939 | 0.448 | -1.31 (inactive) | -0.108 | -0.391
C=CCC(OC(C)=O)[C@@H]1[C@@H](N(Cc2ccc(-c3ccccc3)cc2)C(=O)c2ccc(C)cc2)c2cc(OCCCO)ccc2N1C(=O)Cc1ccc(OC)cc1 (stereo not given in full) | -0.0305 | 0.0667 | -0.078 | 0.27 | -0.0045 | -0.369 | -0.453 | -1.32 (inactive) | 0.255 | -0.0994
COc1ccc(C(O)C2C=CC3C(=O)N(c4ccccc4)C(=O)C3N2Nc2ccccc2)c2ccccc12 (stereo not given) | 0.782 | -0.141 | -0.0201 | 0.354 | 0.945 | 0.724 | 1.04 | -0.0953 (inactive) | 0.563 | -0.163
